Reference: PubChem BioAssay (NCI)
This is part of a sample that, as a whole, favours compounds with a hit. Of some 83,000 tested, about 20% had one in any assay.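 A percent growth of 40 corresponds to 60% growth inhibition; 0 means no net growth; -100 means all cells died. Active threshold: below 10.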 Activity calls are given as the source filed them.

Key:
Experiment in all cases: NCI-60 one-dose screen, 48 h (100 = growth as untreated, 0 = no growth, -100 = all killed)
Settings in all cases: 10 µM
[1] = tested on: HT29 colon
[2] = tested on: SNB-75 CNS
[3] = tested on: SNB-19 CNS
[4] = tested on: U251 CNS
[5] = tested on: PC-3 prostate
[6] = tested on: SK-MEL-5 melanoma
[7] = tested on: UACC-62 melanoma
[8] = tested on: LOX IMVI melanoma
[9] = tested on: SK-MEL-2 melanoma
[10] = tested on: SK-MEL-28 melanoma

Measured: growth

N#Cc1c(C#N)c(SSc2c(C#N)c(C#N)c(N)n2-c2ccccc2)n(-c2ccccc2)c1N
inactive: [1] 101% | [2] 71.7% | [3] 103% | [4] 114% | [5] 49% | [6] 96.7% | [7] 94.8% | [8] 96.4% | [9] 98.5%

c1ccc(C(NC2CC3CCC2C3)c2ccccc2)cc1 (centres undefined)
inactive: [1] 85.8% | [2] 93.5% | [3] 99% | [4] 91.9% | [5] 97.2% | [6] 99.7% | [7] 87.2% | [8] 95.3% | [10] 110% | [9] 89.6%

Cc1cc(O)c(C(C)(C)C)cc1Sc1cc(C(C)(C)C)c(O)cc1C
inactive: [1] 97.1% | [2] 54.2% | [3] 81% | [4] 60% | [5] 22.5% | [6] 33.7% | [7] 16.3% | [8] 63.9% | [9] 72.6%

O=C(Cc1csc2nc(-c3ccc(Cl)cc3)cn12)N/N=C/c1ccccc1O
inactive: [1] 82.1% | [2] 68.6% | [3] 60.8% | [4] 42.2% | [5] 55.2% | [6] 45.8% | [7] 46% | [8] 38.6% | [9] 75.8%

COc1ccc(-c2ccc3cc(C(=O)Nc4ccc(O)c(C(=O)/C=C/c5cc(OC)c(OC)c(OC)c5)c4)ccc3c2)cc1
inactive: [1] 95.3% | [2] 94% | [3] 96.1% | [4] 92.6% | [5] 65.5% | [6] 72.6% | [7] 71.1% | [8] 81.3% | [10] 106% | [9] 99.5%

COc1ccc(-c2cc(-c3ccc(N(C)C)cc3)c(C#N)c(N3CCCC3)n2)cc1
inactive: [1] 63.2% | [2] 99.7% | [3] 90.1% | [4] 86% | [5] 82.2% | [6] 58.5% | [7] 102% | [8] 34.2% | [10] 93.4% | [9] 84%

O=C(CCCCCCC(=O)Nc1cccnc1)NO
inactive: [1] 13.2% | [3] 68.1% | [4] 42.2% | [5] 26.3% | [6] 15.3% | [7] 25.3% | [8] 62.4% | [9] 28.8%
active: [2] -13.5%

COc1ccc(-c2cc(/C=C/C(=O)c3cc(OC)c(OC)c(OC)c3)[nH]n2)cc1OC
inactive: [2] 17.8% | [3] 25.5% | [5] 24.7% | [6] 27.4% | [7] 50.8% | [9] 69.9%
active: [1] -53.9% | [4] -77.6% | [8] -79% | [10] -66.8%

N=C(N)c1ccc(-c2ccc(-c3ccccc3)o2)nc1
inactive: [1] 19.3% | [2] 38.5% | [3] 82.7% | [4] 83.6% | [5] 71.7% | [6] 86.1% | [7] 103% | [8] 83.4% | [10] 96.2% | [9] 109%

O=c1c2ccccc2nc(SCCN2CCCCC2)n1CCc1ccccc1
inactive: [1] 30.1% | [2] 87% | [3] 102% | [4] 86.7% | [5] 89.2% | [6] 76.7% | [7] 97.8% | [8] 81.6% | [10] 101% | [9] 102%

O=C1/C(=C\c2ccc(Cl)cc2)CN(C(=S)Nc2ccccc2)C/C1=C\c1ccc(Cl)cc1
active: [1] -77% | [2] -36.3% | [3] -72.9% | [4] -97.7% | [5] -55.6% | [6] -73% | [7] -70.4% | [8] -80.1% | [10] -60.3% | [9] -28.4%

CS(=O)(=O)Nc1ccc(Nc2c3ccccc3nc3cc([N+](=O)[O-])ccc23)cc1
active: [8] -27.1%
inactive: [1] 11.8% | [2] 41.3% | [3] 43.3% | [4] 21% | [5] 44.4% | [6] 13.5% | [7] 32.2% | [10] 43.4% | [9] 23.3%

O=C(CC(c1ccccc1)N1CCOCC1)c1ccccc1 (centres undefined)
inactive: [1] 90.1% | [2] 85.8% | [3] 85% | [4] 80.8% | [5] 72.1% | [6] 97.2% | [7] 93.6% | [8] 89% | [9] 94.7%

COc1ccc(N=C2C(=Nc3ccc(OC)cc3)N(c3ccc(N(C)C)cc3)C(=S)N2c2ccc(OC)cc2)cc1
inactive: [1] 84% | [3] 75.1% | [4] 49.3% | [5] 52.5% | [6] 84.8% | [7] 98.2% | [8] 86.3% | [9] 90.7%
active: [2] 8.69%
